Shown are actives, neighbours in structure and some others; about 1.5% of the full set was active somewhere.
NTR1 agonist – agonists of human NTR1, primary screen, imaging, U2OS cells, beta-arrestin-GFP, high content. 330,000 tested, 0.17% active. activation, % at 20 µM. Neurotensin receptor type 1 (Homo sapiens), P30989. NTR1-U2OS beta-arrestin-GFP spot imaging, agonist mode;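 active means activation at or above 40% of the spot to cytoplasm intensity ratio, with at least 20 cells analyzed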;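 further: 0% = DMSO without peptide and 100% = 100 nM NTR1 peptide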
ABHD5-PLIN5 inh – ABHD5-PLIN5 interaction inhibitors, primary screen, cell lysate, split luciferase complementation, luminescence; inhibition, % at 4 µM; Split G. princeps luciferase complementation, 4 h; AID 602281, 2012; 360,000 tested, 0.78% active; Perilipin-5 (Homo sapiens) + 1-acylglycerol-3-phosphate O-acyltransferase ABHD5 (Homo …;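 active means inhibition above the mean inhibition across every tested compound plus 3 SD, cut at about 22% in these data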;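 further: 0% = DMSO only wells and the 100% control is not disclosed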
TLR4 MyD88 comp – inhibitors of TLR4-MyD88 association in cells, primary screen, cell-based, HeLa CL3-4, BLA complementation, FRET ratio. inhibition, % at 8.4 µM. HeLa CL3-4 TLR4/MyD88 BLA complementation. 200,000 tested, 0.18% active; in the data active means inhibition above about 25%;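 further: 0% = vehicle and 100% = reference inhibitor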
Beta2AR agonist – beta2AR agonists driving receptor internalization, primary screen, cell-based, FAP fluorogen, flow cytometry; Beta-2 adrenergic receptor (Homo sapiens), P07550; Am2.2-beta2AR cells; response, % (no concentration beside the values); 340,000 tested, 0.43% active; AID 504454, 2011;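 active means response above a set limit, near 3 SD of response in nonfluorescent compounds, cut at about 42% in these data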
TLR9-MyD88 block – inhibitors of TLR9-MyD88 association in cells, primary screen, cell-based, CHO, BLA complementation, fluorescence; CCF4 FRET ratio; AID 504734, 2011; inhibition, % at 4.98 µM; Toll-like receptor 9 (Homo sapiens) + Myeloid differentiation primary response protein …; 340,000 tested, 0.21% active;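 active means inhibition above the mean over all tested compounds plus 3 SD, cut at about 21% in these data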;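 further: 0% = DMSO only wells and 100% = clavulanate BLA inhibitor control wells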
NOD2 RIPK2 PPI – NOD2-RIPK2 binding disruptors in cells, primary screen, fluorescence, CHO cells, BLA complementation. inhibition, % at 4.98 µM. 360,000 tested, 0.38% active. Receptor-interacting serine/threonine-protein kinase 2 (Homo sapiens), O43353. AID 624267, 2012. CCF4 ratio; in the data active means inhibition above about 21%;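 further: 0% = vehicle only and 100% = reference blocker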
Target sequence (O43353 whole entry, looked up): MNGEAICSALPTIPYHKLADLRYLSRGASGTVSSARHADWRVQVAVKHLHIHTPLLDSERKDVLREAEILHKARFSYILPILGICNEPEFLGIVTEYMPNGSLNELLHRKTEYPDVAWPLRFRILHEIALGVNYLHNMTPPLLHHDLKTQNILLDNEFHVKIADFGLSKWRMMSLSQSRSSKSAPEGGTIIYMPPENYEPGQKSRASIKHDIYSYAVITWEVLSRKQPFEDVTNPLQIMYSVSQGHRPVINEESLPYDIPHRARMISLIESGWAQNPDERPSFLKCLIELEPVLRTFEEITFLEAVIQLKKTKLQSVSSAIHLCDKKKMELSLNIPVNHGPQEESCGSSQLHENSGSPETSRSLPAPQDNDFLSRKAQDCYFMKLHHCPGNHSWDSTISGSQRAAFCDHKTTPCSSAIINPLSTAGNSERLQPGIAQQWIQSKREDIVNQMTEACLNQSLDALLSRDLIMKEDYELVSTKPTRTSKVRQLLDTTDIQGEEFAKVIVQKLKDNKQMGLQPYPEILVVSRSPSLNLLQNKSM
ABHD5-PLIN5 conf – ABHD5-PLIN5 interaction inhibitors, confirmation, biochemical, luminescence | shares compounds with ABHD5-PLIN5 inh | inhibition, % at 4 µM | 2,200 tested, 67% active | AID 651612, 2012; in the data active means inhibition above about 23%;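 further: 0% = DMSO vehicle wells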
HNF4 split-luc – HNF4 dimerization inhibitors, counter-screen for ABHD5-PLIN5 interaction inhibitor project, biochemical, split-luciferase complementation, luminescence; shares compounds with ABHD5-PLIN5 inh; inhibition, % at 4 µM; 2,200 tested, 77% active; AID 651674, 2012;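 active means mean inhibition across replicate wells exceeding the computed hit threshold, cut at about 13% in these data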;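 further: light from luciferase halves that rejoin when HNF4 fusion proteins dimerize; 0% = DMSO only wells and the 100% control is not given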
Numbers without * were called inactive; nt = not tested or not shown.

SMILES | NTR1 agonist | ABHD5-PLIN5 inh | TLR4 MyD88 comp | Beta2AR agonist | TLR9-MyD88 block | NOD2 RIPK2 PPI | ABHD5-PLIN5 conf | HNF4 split-luc
CCOC(=O)C1(C)CCCCN1C(=O)c1ccoc1 (centres undefined) | nt | 9 | nt | nt | nt | 6 | nt | nt
O=C(N/N=C/C(Br)=C/c1ccccc1)C(O)c1ccccc1 (centres undefined) | 2 | 25* | nt | -2 | 8 | 6 | 3 | 34*
CCOc1cc(/C=C\[N+](=O)[O-])ccc1OCC(=O)N1CCOCC1 | 20 | 29* | 12 | 67* | -1 | 12 | 70* | 70*
CN(C)CCCn1c(=S)[nH]c2ccccc2c1=O | 3 | -1 | 11 | -16 | -1 | -4 | nt | nt
CC(=O)c1ccc(N2CCN(S(=O)(=O)c3ccc4c(c3)C(Cl)(Cl)C(=O)N4)CC2)cc1 | nt | 31* | nt | nt | nt | 8 | 56* | 51*
COc1ccc(-c2c(C(=O)c3ccccc3)[nH]c(N)c2C(=O)c2ccc(Br)cc2)cc1OC | nt | -1 | nt | nt | nt | -8 | nt | nt
COc1ccc(N2CCN(c3cc(C(=O)Nc4cc(OC)c(OC)c(OC)c4)ncn3)CC2)cc1OC | nt | -4 | nt | nt | nt | 4 | nt | nt
C#CCN(C[C@H]1[C@H](OC(=O)Nc2cccs2)[C@H](OC(=O)Nc2cccs2)C[C@H]2C(=O)N(c3ccccc3)C(=O)[C@@H]12)S(=O)(=O)c1ccc(C)cc1 | nt | 9 | nt | nt | -12 | 9 | nt | nt
CC(C)CC1C(=O)N(Cc2cn(CCC3OCCO3)nn2)CCS(=O)(=O)N1Cc1ccc(-c2ccc(Cl)c(Cl)c2)cc1 (centres undefined) | nt | 2 | nt | nt | -3 | 2 | nt | nt
CC(=O)Nc1ccc(-c2ccnc3c2CC(C(=O)Nc2cccc(C(F)(F)F)c2)O3)cc1 (centres undefined) | nt | 2 | nt | nt | nt | 4 | nt | nt
O=c1c(O)c(-c2ccc(O)cc2)oc2cc(O)cc(O)c12 | 0 | 8 | nt | 7 | 4 | -9 | nt | nt
O=C(OC1CC2CC1[C@H]1CCCCN1C2=O)N1CCN(C(=O)c2ccccc2)CC1 (some centres undefined) | nt | -1 | nt | nt | nt | -2 | nt | nt
COc1ccc(C(=O)N2CCCC(c3cc(C(=O)Nc4ccccc4)no3)C2)cc1 (centres undefined) | nt | -3 | nt | nt | nt | -2 | nt | nt
COc1ccc(OC)c(NC(=O)CN2C(=O)CSc3ccc(S(=O)(=O)N4CCCC4)cc32)c1 | 0 | 54* | nt | 8 | 1 | -2 | 1 | 7
O=S(=O)(N=C1C=CC(=NS(=O)(=O)c2ccccc2)c2ccccc21)c1ccccc1 | nt | 33* | nt | nt | -3 | 4 | 63* | 42*
CC(C)C(C)(C#N)NC(=O)CSc1nc2scc(-c3ccco3)c2c(=O)n1-c1ccccc1 (centres undefined) | -2 | 25* | -2 | -7 | -2 | 7 | 30* | 93*
S=C(NCCc1ccccn1)Nc1cc(Cl)cc(Cl)c1 | 0 | 4 | nt | 5 | 7 | -1 | nt | nt
COc1ccc(/C=C\C(=O)CC(O)(c2ccccc2)C(F)(F)F)cc1 (centres undefined) | 10 | 53* | -6 | 10 | -5 | 7 | 79* | 55*
Cc1cccn2c(=O)nc(SCC(=O)Nc3cccc4ccccc34)nc12 | 1 | 104* | nt | 3 | 0 | -4 | 1 | 0
CCOC(=O)c1csc(N/N=C2\CCc3ccccc32)n1 | 10 | -14 | nt | 18 | 3 | 4 | nt | nt
COc1ccc(/C=N/NC(=O)c2nc(Cl)c(Cl)c(N)c2Cl)cc1COc1ccc(F)cc1F | 7 | -4 | -17 | 27 | -10 | -3 | nt | nt
COc1ccc(C2=Cc3ccc(OC(C)=O)cc3OC2)cc1 | nt | 8 | nt | 0 | -6 | -2 | nt | nt
Oc1c(C(c2ccccc2)N2CCOCC2)ccc2ccccc12 (centres undefined) | nt | 40* | nt | 12 | 0 | -2 | 102* | 106*
